Screens: PubChem, National Center for Advancing Translational Sciences (NCATS)
JMJD2A Tudor = JMJD2A Tudor domain (human) inhibition. AlphaScreen JMJD2A-Tudor / H3K4me3 peptide binding. 390,000 compounds, 4.4% hits. Potency, µM (series often up to 114 µM), for inactives: at the top dose activity change, negative = inhibition, hits mostly inhibitors. O75164; further: on the % scale 0 is the no-effect control and ±100 the full control effect; nearly all actives have a fitted effect of over 50% in size
Target sequence (O75164 whole entry, looked up, the tested form may be a part): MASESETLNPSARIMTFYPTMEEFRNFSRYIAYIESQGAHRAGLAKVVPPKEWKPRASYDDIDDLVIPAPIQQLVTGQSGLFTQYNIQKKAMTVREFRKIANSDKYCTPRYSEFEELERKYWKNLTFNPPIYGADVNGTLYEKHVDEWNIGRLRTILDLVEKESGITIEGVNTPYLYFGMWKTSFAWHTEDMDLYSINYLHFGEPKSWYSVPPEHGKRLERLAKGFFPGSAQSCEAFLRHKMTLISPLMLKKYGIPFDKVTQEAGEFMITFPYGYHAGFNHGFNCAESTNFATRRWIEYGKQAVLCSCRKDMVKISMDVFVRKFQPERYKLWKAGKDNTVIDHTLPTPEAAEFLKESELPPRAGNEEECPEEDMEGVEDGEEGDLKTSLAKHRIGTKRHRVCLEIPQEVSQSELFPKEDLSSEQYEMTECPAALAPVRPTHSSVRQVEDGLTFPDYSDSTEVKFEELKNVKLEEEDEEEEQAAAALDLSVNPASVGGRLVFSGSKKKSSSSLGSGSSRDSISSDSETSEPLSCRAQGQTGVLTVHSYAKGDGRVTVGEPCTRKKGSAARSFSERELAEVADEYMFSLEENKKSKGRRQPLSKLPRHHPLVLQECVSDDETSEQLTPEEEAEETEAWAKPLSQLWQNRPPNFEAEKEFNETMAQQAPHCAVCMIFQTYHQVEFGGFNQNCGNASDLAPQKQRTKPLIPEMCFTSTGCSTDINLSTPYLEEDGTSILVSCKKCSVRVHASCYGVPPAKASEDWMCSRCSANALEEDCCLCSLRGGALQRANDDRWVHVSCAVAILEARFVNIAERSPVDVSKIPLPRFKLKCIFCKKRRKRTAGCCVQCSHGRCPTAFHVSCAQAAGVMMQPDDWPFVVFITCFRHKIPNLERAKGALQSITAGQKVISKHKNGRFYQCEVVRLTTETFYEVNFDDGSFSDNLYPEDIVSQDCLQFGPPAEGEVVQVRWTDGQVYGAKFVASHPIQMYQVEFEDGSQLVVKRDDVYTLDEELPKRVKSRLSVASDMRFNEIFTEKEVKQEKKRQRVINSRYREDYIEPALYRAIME
BAZ2B block = BAZ2B (human) inhibition. Q9UIF8. Potency, µM (top dose mostly 114 µM), without a hit: at the top dose activity change, negative = inhibition, hits mostly inhibitors. AlphaScreen BAZ2B-H3K14Ac peptide displacement. AID 504333. 360,000 compounds, 4.4% hits; further: on the % scale 0 is the no-effect control and ±100 the full control effect; nearly all actives have a fitted effect of over 60% in size
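In this displacement format the biotinylated H3(5-23) peptide acetylated at Lys14 serves as ligand at 50 nM, with BAZ2B at 50 nM in PBS pH 7.4 containing 0.01% Tween-20. Donor and acceptor beads are 10 ug/mL final.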
L3MBTL1 inh = L3MBTL1 (human) inhibition | AlphaScreen L3MBTL1–H3K9me1 peptide binding | Potency, µM (doses to about 57.1 µM), inactives show at the top dose activity, negative = inhibition, usual class: inhibitors | 230,000 compounds, 0.66% hits | AID 485360; further: on the % scale 0 is the no-effect control and ±100 the full control effect; nearly all actives have a fitted effect of over 60% in size
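First, the protein-peptide complex forms for 30 min at room temperature (L3MBTL1 50 nM, biotinylated H3K9me1 peptide 75 nM). Next, compounds are pin-transferred and incubated 30 min. Finally, AlphaScreen beads are added and read after 30 min.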
Sfp PPTase inh = Sfp phosphopantetheinyl transferase inhibition. Q9F4F7. Biochemical Sfp PPTase activity, qHTS. Potency, µM, for the others: largest response in the series, negative = inhibition, hits mostly inhibitors. 310,000 compounds, 3.5% hits. AID 1490;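 further: the enzyme is Sfp with the accession as filed and its product quenches rhodamine fluorescence; 0% = enzyme reaction without inhibitor and -100% = no enzyme wells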
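Sfp 15 nM + cpd, 15 min RT; start w/ rhodamine-CoA 5 uM, BHQ-2-YbbR 12.5 uM (final); 50 mM Hepes pH 7.6, 10 mM MgCl2, 0.01% NP-40, 0.01% BSA; read 525/598 nm at 0 and 30 min.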
HP1b chromo inh = HP1-beta chromodomain-methylated histone interaction inhibition | AID 540317 | 390,000 compounds, 0.56% hits | Potency, µM (titrated, usually from 114 µM), for the others: at the highest dose activity change, negative = inhibition, hits mostly inhibitors | AlphaScreen HP1-beta / biotin-H3K9me3 peptide binding; further: nearly all actives have a fitted effect of over 70% in size
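Compound inhibition of the preformed complex between 50 nM HP1-beta and 50 nM biotinylated H3K9me3 peptide was read by AlphaScreen. Buffer was PBS pH 7.4 with 0.01% Tween-20. Incubations ran 30 min at room temperature, with 10 ug/mL donor/acceptor beads.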
G9a inh = G9a (human) methyltransferase inhibition; Q96KQ7; G9a H3K9 monomethylation, AlphaScreen, 2 h; Potency, µM (series often up to 102 µM), inactives show at the top dose activity, negative = inhibition, most hits filed as inhibitors; 350,000 compounds, 8.8% hits; AID 504332; further: on the % scale 0 is the no-effect control and ±100 the full control effect; nearly all actives have a fitted effect of over 75% in size
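G9a (20 nM) preincubated 15 min RT with compounds, then 500 nM biotinylated H3K9 peptide and 20 uM SAM added; 2 h RT reaction. Monomethyl-H3K9 product detected by AlphaScreen with anti-H3K9me1 antibody, streptavidin donor and anti-rabbit IgG acceptor beads.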
* = called active by the depositor; ? = inconclusive; / = no result given; [ ] = remark or other dose. An excerpt weighted towards active compounds, which were near 12% of everything screened. The call rests on the fitted dose curve; in most records, active means well fitted curve in the direction sought with a large enough effect; inconclusive means small, poorly fitted or top-dose-only effect, or another doubt; inactive means no such curve, though single readings can be large; an effect the other way counts as inactive or inconclusive. Potency means the concentration at half of the fitted maximal effect.

SMILES	JMJD2A Tudor	BAZ2B block	L3MBTL1 inh	Sfp PPTase inh	HP1b chromo inh	G9a inh
CO[C@@]1(NC(=O)C2SC(=C(C(N)=O)C(=O)O)S2)C(=O)N2C(C(=O)O)=C(CSc3nnnn3C)CS[C@@H]21 (stereo partly drawn)	25.1µM*	50.1µM*	7.94µM*	/	-1.9%	15.8µM*
CC(C)n1c(=O)[nH][nH]c1=S	8.91µM*	50.1µM*	1.7%	8.91µM*	12.6µM*	0.891µM*
Cc1ccc(NCc2cccc(B(O)O)c2)cc1	?	/	/	/	-16.2%	/
O=C(CSc1nc(=O)n(CCN2CCOCC2)c2c1CCCC2)Nc1cccc([N+](=O)[O-])c1	-22.0%	4.4%	-2.0%	/	3.4%	7.7%[0.501 µM]
CCOc1ccc(CCNC(=O)CCc2c(C)nc3c4c(C)cc(C)nc4nn3c2C)cc1	-22.8%	3.1%	/	/	-5.7%	-12.7%[59 µM]
O=C(NNC(=S)NC(=O)c1cccnc1)c1ccc(Cl)cc1	?	9.2%[57.1 µM]	?	0.7%	-17.4%	22.4µM*
COC(=O)c1cccc(NC(=O)CSc2nc(O)c(-c3ccccc3)c(=O)[nH]2)c1	-24.0%	?	-26.9%	16.3%	22.4%	70.8µM*
O=C(NC1CCCCC1)C(c1ccncc1)N(C(=O)Cn1nnc(-c2cccs2)n1)C1CCCC1 (stereo not drawn)	-27.6%	4.1%	1.1%	1.1%	4.8%	22.4µM*
CCn1c(=O)cc(OCC(=O)Nc2ccccc2Cl)c2ccccc21	-19.6%	4.8%	/	/	37.9%	1.1%[59 µM]
CCOC1=NC(=C(c2ccccc2)c2ccccc2)OC1=O	25.1µM*	/	/	/	-28.4%	/
CCOC(=O)C1CCCN(Cc2cc(Br)c(OC)cc2OC)C1 (stereo not drawn)	2.82µM*	50.1µM*	-5.6%[11.4 µM]	-21.1%	?	?
CC(=O)c1ccc(Nc2cc(C)nc3nc(C)nn23)cc1	-3.5%	6.4%	6.6%	-1.7%	40.4%	79.4µM*
COc1ccccc1Nc1nc(-c2sc(NC(=O)c3cccc(Cl)c3)nc2C)cs1	/	?	-4.9%	-6.0%	/	31.6µM*
COc1ccc(-c2nc3c4ccccc4ccn3c2CN2CCCCC2)cc1	?	?	-4.0%	12.8%	-2.6%	39.8µM*
C[C@H](NC(=O)[C@@H](Cc1c[nH]c2ccccc12)NC(=O)[C@@H](N)Cc1cnc[nH]1)C(=O)N[C@@H](Cc1c[nH]c2ccccc12)C(=O)N[C@H](Cc1ccccc1)C(=O)N[C@@H](CCCCN)C(N)=O	/	/	/	22.3%	/	/
O=C(/C=C\c1ccco1)NC(=S)Nc1ccccc1O	-11.8%[11.4 µM]	50.1µM*	-18.7%	?	-12.4%	44.7µM*
O=C(O)/C(=C\c1cccc(F)c1)c1ccc(S(=O)(=O)N2CCCC2)s1	-18.0%	-33.1%	-3.1%	/	21.1%	?
COc1ccccc1/C=C/C=N/N1CCN(Cc2ccc(Cl)cc2)CC1	44.7µM*	31.6µM*	-26.9%	-22.1%	39.8µM*	?
CCOc1ccc(NS(=O)(=O)c2cc(C(=O)N3CCCC3)ccc2Cl)cc1	-9.7%	-4.9%	11.7%	/	18.7%	14.9%
Cc1cc(OC(=O)c2cccc(Cl)c2)c([N+](=O)[O-])c(=O)[nH]1	-23.8%	-20.0%	/	8.8%	14.1%	33.2%
CC(C)Cc1nnc(NC(=O)CN2C(=O)NC3(CC(C)CC(C)(C)C3)C2=O)s1 (stereo not drawn)	-11.0%	2.3%	6.9%	/	24.3%	44.7µM*
COc1ccc(NC(=O)C(=O)NCCc2sc(-c3ccc(Cl)cc3)nc2C)cc1	4.8%	2.5%	/	/	30.7%	4.2%[59 µM]
COc1cccc([C@H]2Nc3ccc(S(=O)(=O)Nc4cc(C)ccc4C)cc3[C@H]3C=CC[C@H]32)c1	-33.9%	-32.4%	/	/	6.8%	12.6µM*
Cc1nnc(NC(=O)CC(NC(=O)C(F)(F)F)c2ccccc2)s1 (stereo not drawn)	-16.8%	-3.2%	3.4%	-25.5%	-1.1%	39.8µM*
CC(=O)Oc1ccc2c(C)cc(=O)oc2c1	12.1%	7.9%	/	17.9%	37.9%	0.3%[59 µM]
SMILES	JMJD2A Tudor	BAZ2B block	L3MBTL1 inh	Sfp PPTase inh	HP1b chromo inh	G9a inh
COc1cc(CNCc2ccccn2)ccc1OCc1c(Cl)cccc1Cl	?	89.1µM*	?	39.8µM*	19.6%	-37.0%
CCN(CC)S(=O)(=O)c1ccc(O)c(NS(=O)(=O)c2ccccc2F)c1	-23.0%[57.1 µM]	-4.9%	7.1%	50.1µM*	?	1.41µM*
CC(CCc1ccco1)NC(=O)c1cccc2c1C(=O)N(C1CCCCC1)C2 (stereo not drawn)	-27.9%	4.9%	/	-27.0%	21.3%	-13.4%
O=C(O)c1cccc(-n2cccc2/C=C2\NC(=O)N(Cc3ccc(F)cc3)C2=O)c1	56.2µM*	50.1µM*	?	-24.6%	79.4µM*	22.4µM*
CN(Cc1ccco1)c1cc(-c2cccc(C#N)c2)ncn1	/	/	/	-0.2%	/	6.0%[0.501 µM]
CCC(C)c1ccc(OCCCCN2CCOCC2)cc1 (stereo not drawn)	35.5µM*	50.1µM*	/	-11.9%	?	10µM*
COc1ccc(C(=O)NC(=S)Nc2ccc(N3CCCC3)cc2)cc1	-19.0%	-27.9%	-17.3%	8.5%	-9.7%	?
CCCC(C(=O)NC1CCCC1)N(C(=O)Cn1nnc(-c2ccc(C)o2)n1)C1CCCC1 (stereo not drawn)	-30.9%	-3.1%	-12.4%	?	11.7%	11.2µM*
OCC[C@@H]1C[C@@H](O)[C@H](O)[C@]2(CCc3ccccc3CO2)O1	-30.0%	7.0%	?	11.1%	0.5%	21.2%
Cn1ncc(Cl)c1C(=O)N1CCN(C23CC4CC(CC(C4)C2)C3)CC1	89.1µM*	-8.2%	/	12.6%	3.9%	/
CN1C(=O)/C(=C/c2cccc([N+](=O)[O-])c2)C(=O)N1c1ccccc1	?	-34.0%	-12.6%	50.1µM*	3.3%	14.1µM*
COC1(OC)N=C(N)C2(C#N)C(c3ccccc3)NC(C)=CC12C#N (stereo not drawn)	-10.1%	-23.8%	2.1%	-4.4%	30.9%	/
O=C(CCNC(=O)c1ccc(Cl)cc1)Nc1cccc(S(=O)(=O)N2CCCCCC2)c1	-25.2%	-4.1%	-7.9%	/	4.1%	?
COc1ccc(CNC(=O)CCc2nc3cccnc3n2Cc2ccccc2)cc1	-8.6%	-6.5%	/	/	32.0%	-2.6%[59 µM]
COc1cc2c(cc1OC)CN(CC(=O)Nc1ccc(S(=O)(=O)N(C)C)cc1)CC2	-28.1%	/	-7.8%	2.0%	-3.0%	8.4%
